# Source: PubChem BioAssay
# Most compounds without a hit are left out; they make up all but 7.4% or so of the library.
# Rab9 prom act: activates the Rab9 promoter | Potency, µM (highest dose often 9.22 µM), most hits filed as activators | actives 2.8% (n = 320,000) | Huh7 Rab9 promoter-luciferase reporter, luminescence, 24 h; further: nearly all actives have a fitted effect of over 60% in size
#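 Measured in stably transfected Huh7 cells bearing a Rab9 promoter–luciferase construct: 24 h compound treatment at 37 °C, followed by luminescence detection.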
# FLuc counter: counter-screen for miR-21 project: firefly luciferase inhibitors or activators | P08659 | actives 6.9% (n = 360,000) | Potency, µM (doses to about 57.5 µM), actives largely listed as inhibitors | AID 588342 | purified FLuc, Km substrates, luminescence inhibition; further: nearly all actives have a fitted effect of over 55% in size
# Target sequence (P08659 whole entry, looked up): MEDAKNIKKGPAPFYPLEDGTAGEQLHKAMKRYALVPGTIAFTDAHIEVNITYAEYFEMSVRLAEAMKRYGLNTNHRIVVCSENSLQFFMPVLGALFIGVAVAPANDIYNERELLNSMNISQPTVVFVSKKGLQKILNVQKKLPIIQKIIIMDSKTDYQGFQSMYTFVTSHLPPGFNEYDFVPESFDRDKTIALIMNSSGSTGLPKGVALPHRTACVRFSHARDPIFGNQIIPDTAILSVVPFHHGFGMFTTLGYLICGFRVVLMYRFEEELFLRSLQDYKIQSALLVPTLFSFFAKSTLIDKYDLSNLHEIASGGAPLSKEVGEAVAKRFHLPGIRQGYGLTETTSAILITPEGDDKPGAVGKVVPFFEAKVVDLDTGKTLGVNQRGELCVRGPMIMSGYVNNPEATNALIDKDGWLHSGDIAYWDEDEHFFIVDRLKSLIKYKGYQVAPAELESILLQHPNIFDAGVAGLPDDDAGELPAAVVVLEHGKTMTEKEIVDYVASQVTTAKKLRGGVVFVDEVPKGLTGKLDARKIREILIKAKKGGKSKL
#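 Biochemical qHTS of compounds, final roughly 60 µM downward over six points, against 10 nM purified firefly luciferase using Km concentrations of substrates (10 uM D-luciferin, 10 uM ATP) in Tris acetate pH 7.5 buffer; luminescence output.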
# SMN2 splice enh: increases expression of the SMN2 splice variant; HEK293 SMN2-luciferase splicing reporter, luminescence, 30-36 h; AID 1458; Potency, µM (top dose mostly 46.1 µM), most hits filed as activators; actives 2.8% (n = 210,000); further: nearly all actives have a fitted effect of over 55% in size
#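 HEK293 cells carry an SMN2 […]–luciferase reporter in which exon 7 inclusion puts luciferase in frame. Cells were plated 10-12 h before compound addition, then incubated 30-36 h at 37C. ONE-Glo luminescence was read; sodium butyrate at 4.5 mM final served as control.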
# ELG1 genotoxic: inducers of genotoxicity in HEK293T ELG1-luciferase cells; HEK293T ELG1-luciferase reporter, luminescence, 16 h; Potency, µM (titrated, usually from 46 µM), hits mostly activators; actives 1.3% (n = 330,000); further: nearly all actives have a fitted effect of over 60% in size
#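 Reporter readout depends on ELG1 protein level, which increases with genetic stress. After 16 hr compound exposure at 37 °C, luciferase activity was quantified using ONE-Glo.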
# NPC1 promoter act: activates the NPC1 promoter; Huh7 NPC1 promoter luciferase reporter, 24 h; Potency, µM (doses to about 9.22 µM), actives largely listed as activators; actives 2.4% (n = 320,000); AID 485313; further: nearly all actives have a fitted effect of over 60% in size
#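 Quantitative HTS used a cell-based reporter: Huh7 cells stably bearing the NPC1 promoter upstream of luciferase were treated with compounds for 24 h, and promoter activation was read as luminescence.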
# Hits are given with their value; – = inactive; ? = inconclusive; · = no result shown; [ ] = dose if it differs, or a comment. The call rests on the fitted dose curve; in most records, active means well fitted curve in the direction sought with a large enough effect; inconclusive means small, poorly fitted or top-dose-only effect, or another doubt; inactive means no such curve, though single readings can be large; an effect the other way counts as inactive or inconclusive.
SMILES,Rab9 prom act,FLuc counter,SMN2 splice enh,ELG1 genotoxic,NPC1 promoter act
N#C/C(=C\c1ccc(N2CCOCC2)o1)C(=O)NC1CCCCC1,–,17µM,·,–,–
COc1ccc(CNC(=O)COCc2cc(-c3cccs3)on2)cc1,·,–,·,·,·
COc1ccc(NC(=O)c2ccc(-c3ccc([N+](=O)[O-])cc3)o2)cc1,–,–,–,–,–
O=C(Nc1nc(-c2ccc(F)c(F)c2)cs1)c1ccc(OCC2CCCO2)cc1 (stereo not drawn),–,–,·,–,–
CCCc1ccc(-c2cc(C(=O)N/N=C/c3ccc([N+](=O)[O-])o3)c3ccccc3n2)cc1,?,0.15µM,–,?,–
Cc1ccc(-c2cc3ncc(C#N)c(N)n3n2)cc1,2.8µM,–,?,?,2.8µM
COc1cccc(/C=N/NC(=O)COc2cccc3cccnc23)c1O,–,12µM,–,–,–
Cc1ccc(NC(=O)c2cccc(N3CCCS3(=O)=O)c2)cc1C,·,19µM,·,·,·
COc1ccc(CCNC(=O)CCOc2ccc(C)cc2)cc1OC,–,–,·,–,–
CC(=O)Nc1cccc(NC(=O)Cc2cccs2)c1,–,–,·,–,–
CCN(CC)c1ccc(NC(=O)c2cncc(Br)c2)cc1,?,17µM,?,–,?
O=[N+]([O-])c1cccc(-c2nc3ccc([N+](=O)[O-])cc3[nH]2)c1,4µM,?,–,–,–
CCc1ccc(C(=O)COC(=O)c2cccs2)cc1,1.4µM,0.19µM,–,4.5µM,2.5µM
Cc1cc(NC(=O)c2cc(C)on2)no1,–,–,–,–,–
CN(C)c1ncc2nc(-c3ccc(F)cc3)c(=O)n(CCC#N)c2n1,·,·,–,·,·
Nc1nc(-c2ccc(Br)cc2)cs1,?,19µM,?,?,?
CCCN1CCC(=O)N([C@H](CSc2ccc(C)cc2)CC(C)C)CC1,?,11µM,·,?,4µM
Clc1cnc(N/N=C/c2ccncc2)c(Cl)c1,–,?,·,?,–
Cc1cccc(-c2c3c(=O)n(C)c(=O)n(C)c3cn2C(C)C)c1,–,–,–,–,–
CCCCCCSc1ccc(-c2nc3ccccn3c2NCCCC)cc1,–,?,·,–,–
N/C(=N\OC(=O)c1ccc2c(c1)OCO2)c1cccnc1,?,1.2µM,·,?,?
CC(C)(C)CC(=O)O/N=C(\N)c1ccccn1,0.63µM,4.8µM,7.1µM,2.6µM,0.56µM
COc1cccc(/C=N/NC(=O)CNC(=O)c2cccs2)c1O,–,21µM,·,–,–
CCc1cc(/C(Cc2ccc3ccccc3n2)=N\O)c(O)cc1O,–,–,–,–,–
C[C@H]1O[C@@H](n2cc(F)c(=O)[nH]c2=O)[C@H](O)[C@H]1O,–,·,·,·,–
SMILES,Rab9 prom act,FLuc counter,SMN2 splice enh,ELG1 genotoxic,NPC1 promoter act
Cc1ccc(N(C)S(=O)(=O)c2ccc3[nH]c(=O)ccc3c2)cc1,·,8.5µM,·,·,·
Cc1cccc(CNC(=O)Cn2nc(C)c3nn(-c4ccc(Cl)cc4)c(C)c3c2=O)c1,·,–,·,·,·
O=C(NCCc1ccc(F)cc1)c1cc(-c2ccncc2)nc2ccccc12,–,–,·,–,–
COC(=O)c1ccc(/C=N\N2CCN(Cc3ccc(C)cc3)CC2)cc1,–,–,–,–,–
Cc1c(NC(=O)c2ccc(Cl)nc2)cccc1-c1nc2cccnc2s1,–,13.5µM,·,–,–
N/C(=N\OC(=O)CSc1ccccc1)c1ccc([N+](=O)[O-])cc1,–,19µM,?,?,–
Cn1c2ccccc2c(=O)c2cc(C#CC3=CCCCC3)ccc21,?,6.7µM,·,?,?
O=C(CSc1ccccn1)c1ccc(F)cc1,?,19µM,–,?,?
CCc1ccc2c(c1)c1nc(C)sc1n2CC(=O)OC,–,12µM,–,–,–
Cc1ccccc1C(=O)Nc1ccc(Cl)cn1,3.5µM,17µM,–,10µM,2.5µM
O=[N+]([O-])c1ccc2c(c1)nc1n2CCN(C2CCCCC2)C1,2.51µM,15.1µM,14.1µM,?,?
CCOC1=NN(c2ccc(Cl)cc2)C(=O)/C1=C\N(C)C,–,–,–,–,–
CC1CCN(c2ccc(C(=O)NCc3cccs3)cn2)CC1,?,24µM,–,?,?
COc1ccccc1CNC(=O)C(Cc1ccccc1)NS(=O)(=O)c1ccc2c(c1)CCN2C(C)=O (stereo not drawn),·,–,–,·,·
CCOC(=O)C1CCN(S(=O)(=O)c2cc(-c3onc(C)c3C)ccc2OC)CC1,·,–,·,·,·
O=C(NCCc1cccc(Cl)c1)c1ccc2c(c1)OCO2,0.447µM,1.51µM,·,2.59µM,0.316µM
CCc1ccc(NC(=O)C2CCCN2S(=O)(=O)c2ccc3c(c2)CCCC(=O)N3)cc1 (stereo not drawn),·,–,·,·,·
COc1ccc(-c2nnc(-c3cc4ccccc4oc3=O)o2)cc1,–,–,?,–,–
N#C/C(=C\c1ccccn1)c1ccccn1,?,?,·,–,–
O=C(Oc1ccc(-c2cn3c(n2)SCC3)cc1)c1ccccc1,–,?,?,18.4µM,–
COc1cc2[nH]c(C(=O)N3CCC(Cc4ccccc4)CC3)cc2c(OC)c1OC,–,24µM,·,–,–
Cc1cc(Cl)ccc1Nc1ncccc1C(N)=O,?,15µM,8.9µM,?,–
COc1ccc(/C=N/Nc2nnc(-c3ncc[nH]3)c3ccccc23)cc1,?,0.34µM,–,–,2.8µM
COc1ccc(/C=C(/C(=O)Nc2ccccc2C(=O)N2CCCC2)c2ccccc2)cc1,–,–,–,–,–
O=c1cc(-c2ccccc2Cl)oc2cccc(O)c12,–,–,–,–,–
SMILES,Rab9 prom act,FLuc counter,SMN2 splice enh,ELG1 genotoxic,NPC1 promoter act
Cc1ccc(NC(=O)c2cc(-c3ccc4c(c3)OCO4)on2)cc1,–,–,–,–,–
CSc1nnc2c(n1)c(C)nn2-c1cccc(C)c1,–,13µM,–,–,–
O=C(NCc1ccccc1F)c1cccc(NC(=O)N2CCSc3ncccc32)c1,·,–,·,·,·
CCOc1ccc(C(=O)c2cn(Cc3ccc(Cl)cc3)c3cc(OC)c(OC)cc3c2=O)cc1,·,–,–,·,·
c1ccc(C2CCCN(Cc3nc(CC4CC4)no3)CC2)cc1 (stereo not drawn),–,24µM,–,–,–
COc1cc(C)c(NC(=S)Nc2ccc(C)c(Cl)c2)cc1OC,–,–,–,–,–
CCOC(=O)c1ccc2c(c1)N(Cc1ccc(F)cc1Cl)C(=O)c1ccccc1S2(=O)=O,·,–,·,·,·
COc1ccc(-c2cc3ncc(C(C)=O)c(C)n3n2)cc1,1.3µM,?,11µM,?,2.2µM
Cc1ccc2nc(-c3ccc(NC(=O)COC(=O)c4cncc(Br)c4)cc3)sc2c1,0.32µM,1.7µM,0.56µM,1.3µM,?
COc1ccccc1C(=O)Nc1cc2ccccc2oc1=O,4µM,?,?,2.8µM,5.6µM
COc1ccc(CN2C(=O)N(c3ccc(C)cc3)C(=O)C2CC(=O)Nc2ccccc2)cc1OC (stereo not drawn),·,–,–,·,·
CCN(CC)c1ccc(/C=N/NC(=O)c2ccc3nc[nH]c3c2)c(O)c1,–,13µM,·,?,–
